Inconclusive results are not listed. Entries that show only a call come without a potency. A number with no mark means an inactive call. Active and inactive are the calls of the source. Calls come from the whole dose curve; as a rule, active = well fitted cell-killing curve with a large enough effect in the repeat runs; inconclusive = weak or mixed curves, or effect the other way; inactive = flat fitted curve, though single readings scatter.
Test: qHTS assay to identify small molecule agonists of the constitutive androstane receptor (CAR) signaling pathway - cell viability counter screen (AID 1224836); note: nearly all actives have a fitted effect of over 45% in size
Conditions: HepG2-CYP2B6-hCAR viability, CellTiter-Fluor, 23 h, PK11195 added to every well; series mostly up to 92.4 µM
Description: U.S. Tox21 Program National Center for Advancing Translational Sciences [NCATS] NIH Chemical Genomics Center [NCGC] U.S. Environmental Protection Agency [EPA] National Institutes of Environmental Health Sciences [NIEHS] National Toxicology Program [NTP] U.S. Food and Drug Administration [FDA] Tox21 Assay Overview: The constitutive androstane receptor (CAR) is a nuclear receptor which regulates multiple drug metabolizing enzymes (DMEs) and transporters. Activating CAR will generally increase the transcription and subsequent translation of CYP2B6 and CYP3A4. These two DMEs represent about 50% of the drug metabolizing potential in the body. […] Recently, there have also been studies performed indicating CARs role in energy metabolism and cancer therapy. Therefore, inducing CARs activity could have a potential effect on diabetes and cancer. Identifying environmental toxins and compounds which modulate CAR, through the use of the Tox21 10K compound collection, will be an important step in determining the toxicity and potential therapeutic effects these factors will have on the human body. To differentiate true CAR agonists from cytotoxic substances, the assay is multiplexed with a cell viability assay.
Tox21 Assay Protocol Summary: A double-stable (hCAR and CYP2B6-2.2kb) transfected cell line, derived from human hepatoma (HepG2) cells, was utilized for the duration of the quantitative high-throughput screens. The HepG2-CYP2B6-hCAR cells were dispensed at 2500 cells/4 uL/well in 1536-well white solid bottom plates using a Multidrop Combi. After the assay plates were incubated at 37 C/5% CO2 for 4 hrs, 23 nL of compounds at 15 concentrations (from 5-48 columns) or positive control (from 1 to 4 columns) were transferred to the assay plates using a Pintool station. One uL of PK11195 (final concentration = 0.75 uM) was added, using a Flying Reagent Dispenser, inside each well. After a 23 hr incubation period at 37 C/5% CO2, 1 uL of CellTiter-Fluor reagent was added into each well of the assay plates using a Flying Reagent Dispenser. The fluorescence intensity in the plates was then measured using a ViewLux plate reader.
Potency is the fitted concentration of half-maximal effect.

Q: With `CC(C)(C)c1cc(CCC(=O)OCCSCCOC(=O)CCc2cc(C(C)(C)C)c(O)c(C(C)(C)C)c2)cc(C(C)(C)C)c1O` as the molecule, how does the Potency read?
A: inactive

Q: For `Cc1cccc2c1ccc1ccccc12`, which Potency is on record?
A: inactive

Q: With `CCC1(C)C(=O)N(Cl)C(=O)N1Cl` (stereo not given) as the molecule, how does the Potency read?
A: inactive

Q: With `CC(=O)CC(N)=O` as the molecule, how does the Potency read?
A: inactive

Q: For `CC(O)(c1ccc(Cl)cc1)c1ccc(Cl)cc1`, which Potency is on record?
A: inactive

Q: Which Potency does the source give for `N#CCCOCCC#N` here?
A: inactive

Q: Which Potency does the source give for `N#Cc1ccc(C/C(=N/NC(=O)Nc2ccc(OC(F)(F)F)cc2)c2cccc(C(F)(F)F)c2)cc1` here?
A: inactive

Q: For `O=C(O)CN(CCCN(CC(=O)O)CC(=O)O)CC(=O)O`, which viability change, negative = cytotoxic is on record?
A: -21.6% [at 19 µM]

Q: With `SC1CCCCC1` as the molecule, how does the Potency read?
A: inactive

Q: For `C/C(=N\[Si](C)(C)C)O[Si](C)(C)C`, which Potency is on record?
A: inactive

Q: For `Nc1ccc(F)c([N+](=O)[O-])c1`, which Potency is on record?
A: inactive

Q: Which viability change, negative = cytotoxic does the source give for `COc1cc2ncnc(Nc3cccc(Cl)c3)c2cc1OC` here?
A: -10.2% [at 19 µM]

Q: With `CCc1cccc(C)c1N(C(=O)C(=O)O)C(C)COC` (stereo not given) as the molecule, how does the Potency read?
A: inactive

Q: With `O=C1C=CC(=O)N1c1cccc(N2C(=O)C=CC2=O)c1` as the molecule, how does the Potency read?
A: 61.1 µM (active)

Q: For `Nc1c(Br)cc([N+](=O)[O-])cc1Br`, which Potency is on record?
A: inactive

Q: With `c1ccc(C[P+](c2ccccc2)(c2ccccc2)c2ccccc2)cc1` as the molecule, how does the Potency read?
A: 30.6 µM (active)

Q: For `Nc1cc([N+](=O)[O-])cc(Cl)c1O`, which Potency is on record?
A: inactive

Q: Which Potency does the source give for `CC(C)c1ccc2sc3ccccc3c(=O)c2c1` here?
A: inactive

Q: Which Potency does the source give for `C1CCSC1` here?
A: inactive

Q: With `CCCCCCCCc1ccc(Nc2ccc(CCCCCCCC)cc2)cc1` as the molecule, how does the Potency read?
A: inactive

Q: Which Potency does the source give for `CCOc1ccc([N+](=O)[O-])cc1` here?
A: inactive

Q: For `Cn1c(=O)[nH]c2ncn(C)c2c1=O`, which Potency is on record?
A: inactive

Q: Which Potency does the source give for `COc1cc(OC)nc(NC(=O)NS(=O)(=O)Nc2ccccc2C(=O)N(C)C)n1` here?
A: inactive

Q: For `CC(C)=NNC(N)=S`, which Potency is on record?
A: inactive

Q: With `Cc1cccc(C)c1C` as the molecule, how does the Potency read?
A: inactive

Q: With `CC/C=C(\C)C=O` as the molecule, how does the Potency read?
A: inactive

Q: With `Clc1cccc(Cl)n1` as the molecule, how does the Potency read?
A: inactive

Q: For `O=C1OC(O)C(C(Cl)Cl)=C1Cl` (stereo not given), which Potency is on record?
A: inactive

Q: With `CO[Si](OC)(c1ccccc1)c1ccccc1` as the molecule, how does the Potency read?
A: inactive

Q: For `CSc1ccc(O)cc1C`, which Potency is on record?
A: inactive

Q: With `Oc1ccc(C2(c3ccc(O)c(C4CCCCC4)c3)CCCCC2)cc1C1CCCCC1` as the molecule, how does the Potency read?
A: 48.6 µM (active)

Q: With `CC(C)=CCC[C@H](C)CC=O` as the molecule, how does the Potency read?
A: inactive

Q: Which Potency does the source give for `CCN(CC)c1ccc(C=O)cc1` here?
A: inactive

Q: For `CCCCNc1ccc(NCCCC)c2c1C(=O)c1ccccc1C2=O`, which viability change, negative = cytotoxic is on record?
A: -17.5% [at 19 µM]

Q: For `[Cl][Dy]([Cl])[Cl]`, which Potency is on record?
A: inactive

Q: For `Cc1ccc2nc(-c3ccc(N)cc3)sc2c1S(=O)(=O)O`, which Potency is on record?
A: inactive

Q: For `c1ccc(-c2ccc(C(c3ccccc3)n3ccnc3)cc2)cc1` (stereo not given), which Potency is on record?
A: inactive

Q: With `C=CC(=O)O[C@H]1C[C@@H]2CC[C@@]1(C)C2(C)C` as the molecule, how does the Potency read?
A: inactive

Q: For `CCN(CC)c1ccc2c(c1)Oc1cc(N(CC)CC)ccc1C21OC(=O)c2ccccc21`, which Potency is on record?
A: 8.41 µM (active)

Q: Which Potency does the source give for `O=C(CCN1CCC(c2ccccc2)C1)c1ccc2c(c1)OCCO2` (stereo not given) here?
A: inactive

From PubChem BioAssay (Tox21)
